Source: PubChem BioAssay (NCATS)
Records with an inconclusive call do not appear. Calls of active or inactive are those of the source. Unless noted, the call rests on the fitted dose curve; in most records, active means well fitted curve in the direction sought with a large enough effect; inconclusive means small, poorly fitted or top-dose-only effect, or another doubt; inactive means no such curve, though single readings can be large; an effect the other way counts as inactive or inconclusive.

Tests used:
[1] = molecular target: Ferritin light chain (Equus caballus) (UniProt P02791); assay: qHTS Validation Assay for Identification of Novel General Anesthetics (AID 2323)
Method in brief: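 Competitive displacement of profluorescent 1-aminoanthracene (1-AMA, 50% saturated solution in PBS) from 10 uM horse-spleen apoferritin. Compounds incubated 10 min at room temperature; fluorescence read at 380 nm excitation/535 nm emission, normalized to free 1-AMA and complex, fitted with four-parameter Hill equation.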

[2] = molecular target: ATP-dependent DNA helicase Q1 (Homo sapiens) (UniProt P46063); assay: qHTS Validation Assay for Inhibitors of RecQ-Like Dna Helicase 1 (RECQ1) (AID 2353)
Method in brief: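 50 nM RECQ1T1 preincubated 15 min with compound in Tris pH 8.0 buffer with MgCl2, DTT, Tween-20 and 2.5 ug/ml poly(dI-dC); started with 200 nM TAMRA/BHQ-2 forked duplex and 2 mM ATP. Unwinding read as fluorescence (525/598 nm), two reads 2 h apart.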

[3] = Validation screen for small molecules that induce DNA re-replication in MCF 10A normal breast cells (AID 463097); further: nearly all actives have a fitted effect of over 60% in size
Method in brief: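 Readout: Hoechst nuclear fluorescence intensity, 405 ex / 500-530 em, by scanning plate imager; re-replication scored as increase in nuclei with elevated DNA content. Cells exposed to compound 48 hr, 37 C, 5% CO2 beforehand.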

[4] = Cytometric Cell-Based qHTS for Inhibitors of the mTORC1 Signaling Pathway in MEF (Tsc2-/-, p53-/-) Cells (AID 2660);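 further: percent of cells above a phospho-rpS6 to PI ratio cutoff in each well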
Method in brief: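 Cells are plated, treated with compound for 24 hrs at 37 degree Celsius, then fixed, blocked and immunostained for phospho-rpS6 Ser235/236. Propidium iodide counterstain follows. Per-well % positive cells is derived from the PI-normalized phospho-S6 signal.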

[5] = High Content Imaging Cell-Based qHTS for Inhibitors of the mTORC1 Signaling Pathway in MEF (Tsc2-/-, p53-/-) Cells (AID 2666); conditions: at 38.3 µM (top of the series);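 further: percent of cells scored positive for phospho-rpS6 Ser235/236 immunostaining by imaging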
Method in brief: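 Read-out: % positive cells per well, with thresholds from highest- and lowest-signal wells, based on phospho-rpS6 (Ser235/236) intensity normalized to Hoechst nuclear stain. Cells: Tsc2-/-, p53-/- MEFs carrying empty vector; compound 24 hrs, 37 degree Celsius.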

[6] = molecular target: Ubiquitin carboxyl-terminal hydrolase 2 (Homo sapiens) (UniProt O75604); assay: qHTS Validation Assay for Inhibitors of Ubiquitin-specific Protease USP2a Using CHOP2 as the Reporter (AID 463106)
Method in brief: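 USP2 core (10nM final) was preincubated with compound for 30min at RT in 20mM Tris-HCl pH 8.0, 2mM CaCl2, 2mM beta-mercaptoethanol, 0.05% CHAPS. Ub-CHOP2 and reporter substrate (25nM each) were added, and fluorescence (Ex 485/Em 531nm) was read after 60min.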

[7] = molecular target: DNA polymerase III PolC-type (Bacillus subtilis (strain 168)) (UniProt P13267); assay: qHTS Validation Assay for the Inhibitors of DNA Replication in Gram-Positive Bacteria (AID 485295);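 further: PicoGreen fluorescence of double-stranded DNA made on primed circular M13 template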
Method in brief: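 Reconstituted B. subtilis holoenzyme (Pol III, beta clamp, SSB, primase) was preincubated with compound at room temperature, then given single-stranded circular M13Gori plus dNTPs and NTPs. EDTA-containing PicoGreen stopped the reaction, and dsDNA product was read by fluorescence.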

[8] = Cytometry Cell-Based qHTS for Inhibitors of the mTORC1 Signaling Pathway in MEF cells (AID 2668);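 further: Tsc2-/- p53-/- mouse embryonic fibroblasts stably re-expressing wild-type Tsc2; percent cells positive for phospho-rpS6 Ser235/236 relative to propidium iodide stain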
Method in brief: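 WT MEFs (Tsc2-/-, p53-/- stably re-expressing WT Tsc2) in DMEM + 10% FBS received compounds 24 hrs after plating, for 24 hrs at 37 degree Celsius. Fixed cells stained with Alexa-488 anti-phospho-rpS6 Ser235/236 and propidium iodide; laser-scanning cytometry read-out.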

[9] = qHTS Validation Assay to Find Inhibitors of Chronic Active B-Cell Receptor Signaling (AID 485345; active means well fitted curve in the direction sought with a large enough effect in the main read-out, with a control signal flat, not every such curve was filed as active)
Method in brief: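 TMD8 ABC-DLBCL cells with dox-inducible green luciferase–IκBα fusion and red native luciferase; compounds 46 uM–3 nM, 4 h at 37C with doxycycline in 0.5% FBS IMDM. Green/red ratio normalized to basal and 10 uM MG-132.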

[10] = molecular target: RecQ-like DNA helicase BLM (Homo sapiens) (UniProt P54132); assay: qHTS Validation Assay for Inhibitors of Bloom's syndrome helicase (BLM) (AID 2364)
Method in brief: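 BLM 50 nM in 25 mM Tris-HCl pH 8.0, 5 mM NaCl, 2 mM MgCl2, 1 mM DTT, 0.01% Tween-20, 2.5 ug/ml poly(dI-dC); 15 min cpd preinc, RT. Start: 200 nM forked DNA + 2 mM ATP (final). TAMRA read, 2 reads 2 h apart.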

Measured: Potency

Ubiquitin carboxyl-terminal hydrolase 2 (Homo sapiens), sequence (O75604 whole entry, looked up): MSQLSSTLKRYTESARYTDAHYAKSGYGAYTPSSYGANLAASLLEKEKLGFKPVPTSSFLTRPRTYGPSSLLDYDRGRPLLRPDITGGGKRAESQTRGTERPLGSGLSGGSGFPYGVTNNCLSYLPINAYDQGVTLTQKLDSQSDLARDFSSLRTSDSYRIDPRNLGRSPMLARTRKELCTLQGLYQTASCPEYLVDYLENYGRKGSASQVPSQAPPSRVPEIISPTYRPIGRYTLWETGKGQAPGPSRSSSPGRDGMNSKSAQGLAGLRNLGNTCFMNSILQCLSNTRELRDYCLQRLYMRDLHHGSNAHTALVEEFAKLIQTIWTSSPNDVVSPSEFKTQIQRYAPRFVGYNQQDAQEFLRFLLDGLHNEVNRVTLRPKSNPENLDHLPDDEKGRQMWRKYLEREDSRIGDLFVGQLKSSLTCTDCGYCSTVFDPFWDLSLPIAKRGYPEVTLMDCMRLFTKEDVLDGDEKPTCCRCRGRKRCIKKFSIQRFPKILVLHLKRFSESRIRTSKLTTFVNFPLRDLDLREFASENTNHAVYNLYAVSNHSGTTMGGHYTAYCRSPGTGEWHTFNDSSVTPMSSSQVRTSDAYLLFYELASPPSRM
ATP-dependent DNA helicase Q1 (Homo sapiens), sequence (P46063 whole entry, looked up): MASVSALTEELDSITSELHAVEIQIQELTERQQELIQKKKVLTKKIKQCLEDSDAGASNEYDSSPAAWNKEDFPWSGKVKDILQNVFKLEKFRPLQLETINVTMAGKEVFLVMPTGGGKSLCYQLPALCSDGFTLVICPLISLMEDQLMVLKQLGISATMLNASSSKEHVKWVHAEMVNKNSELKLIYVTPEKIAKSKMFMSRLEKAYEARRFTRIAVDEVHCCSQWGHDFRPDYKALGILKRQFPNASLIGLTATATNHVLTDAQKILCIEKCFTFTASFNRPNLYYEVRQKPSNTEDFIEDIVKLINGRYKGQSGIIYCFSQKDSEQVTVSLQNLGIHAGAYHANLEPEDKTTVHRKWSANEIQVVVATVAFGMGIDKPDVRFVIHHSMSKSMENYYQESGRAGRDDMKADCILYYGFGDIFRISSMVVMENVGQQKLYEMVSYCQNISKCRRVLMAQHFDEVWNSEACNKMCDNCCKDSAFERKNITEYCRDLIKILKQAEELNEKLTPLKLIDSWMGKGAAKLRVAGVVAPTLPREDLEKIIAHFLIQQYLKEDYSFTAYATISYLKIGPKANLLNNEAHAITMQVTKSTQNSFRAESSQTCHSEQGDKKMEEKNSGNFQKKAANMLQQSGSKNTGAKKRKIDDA
Ferritin light chain (Equus caballus), sequence (P02791 2-175 limits assumed): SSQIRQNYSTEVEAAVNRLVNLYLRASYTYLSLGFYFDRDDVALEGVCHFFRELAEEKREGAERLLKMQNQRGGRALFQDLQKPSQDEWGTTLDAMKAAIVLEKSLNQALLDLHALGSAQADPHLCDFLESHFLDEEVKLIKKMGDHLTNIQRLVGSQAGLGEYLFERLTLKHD
RecQ-like DNA helicase BLM (Homo sapiens), sequence (P54132 whole entry, looked up): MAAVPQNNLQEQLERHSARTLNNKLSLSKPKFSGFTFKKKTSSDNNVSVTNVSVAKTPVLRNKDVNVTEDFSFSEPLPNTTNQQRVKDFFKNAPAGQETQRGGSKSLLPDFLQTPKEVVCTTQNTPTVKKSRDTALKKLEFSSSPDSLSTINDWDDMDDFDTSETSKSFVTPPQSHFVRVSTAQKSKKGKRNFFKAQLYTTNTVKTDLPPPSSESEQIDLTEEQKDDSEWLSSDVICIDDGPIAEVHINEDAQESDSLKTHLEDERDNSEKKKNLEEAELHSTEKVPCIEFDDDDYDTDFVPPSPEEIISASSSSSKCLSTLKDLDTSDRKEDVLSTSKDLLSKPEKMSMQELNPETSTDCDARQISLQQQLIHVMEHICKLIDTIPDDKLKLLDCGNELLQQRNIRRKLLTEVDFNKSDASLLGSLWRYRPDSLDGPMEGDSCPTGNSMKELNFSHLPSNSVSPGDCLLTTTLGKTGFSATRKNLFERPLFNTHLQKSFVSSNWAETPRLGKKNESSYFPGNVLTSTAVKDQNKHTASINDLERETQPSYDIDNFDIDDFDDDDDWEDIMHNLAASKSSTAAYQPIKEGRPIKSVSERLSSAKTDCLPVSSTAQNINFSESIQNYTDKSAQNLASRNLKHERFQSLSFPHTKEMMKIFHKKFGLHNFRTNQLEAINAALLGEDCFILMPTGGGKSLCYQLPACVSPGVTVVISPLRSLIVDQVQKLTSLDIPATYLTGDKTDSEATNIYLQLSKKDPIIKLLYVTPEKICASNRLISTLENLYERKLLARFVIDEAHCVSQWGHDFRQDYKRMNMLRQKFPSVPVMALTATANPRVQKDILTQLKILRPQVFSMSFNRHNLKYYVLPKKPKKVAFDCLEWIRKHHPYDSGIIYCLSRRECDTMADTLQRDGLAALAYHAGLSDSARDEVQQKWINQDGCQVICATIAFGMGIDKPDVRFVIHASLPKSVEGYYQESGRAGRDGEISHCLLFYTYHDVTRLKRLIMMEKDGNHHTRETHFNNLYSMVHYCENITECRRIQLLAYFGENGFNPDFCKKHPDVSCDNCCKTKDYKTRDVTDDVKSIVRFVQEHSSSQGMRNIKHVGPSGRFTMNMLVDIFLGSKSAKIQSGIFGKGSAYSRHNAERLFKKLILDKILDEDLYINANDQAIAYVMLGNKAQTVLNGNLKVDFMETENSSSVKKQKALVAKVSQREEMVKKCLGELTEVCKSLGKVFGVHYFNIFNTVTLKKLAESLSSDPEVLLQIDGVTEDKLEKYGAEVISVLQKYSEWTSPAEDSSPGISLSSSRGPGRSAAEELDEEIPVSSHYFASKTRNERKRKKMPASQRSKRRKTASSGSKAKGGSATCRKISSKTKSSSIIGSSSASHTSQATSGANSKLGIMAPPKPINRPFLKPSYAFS
DNA polymerase III PolC-type (Bacillus subtilis (strain 168)), sequence (P13267 whole entry, looked up): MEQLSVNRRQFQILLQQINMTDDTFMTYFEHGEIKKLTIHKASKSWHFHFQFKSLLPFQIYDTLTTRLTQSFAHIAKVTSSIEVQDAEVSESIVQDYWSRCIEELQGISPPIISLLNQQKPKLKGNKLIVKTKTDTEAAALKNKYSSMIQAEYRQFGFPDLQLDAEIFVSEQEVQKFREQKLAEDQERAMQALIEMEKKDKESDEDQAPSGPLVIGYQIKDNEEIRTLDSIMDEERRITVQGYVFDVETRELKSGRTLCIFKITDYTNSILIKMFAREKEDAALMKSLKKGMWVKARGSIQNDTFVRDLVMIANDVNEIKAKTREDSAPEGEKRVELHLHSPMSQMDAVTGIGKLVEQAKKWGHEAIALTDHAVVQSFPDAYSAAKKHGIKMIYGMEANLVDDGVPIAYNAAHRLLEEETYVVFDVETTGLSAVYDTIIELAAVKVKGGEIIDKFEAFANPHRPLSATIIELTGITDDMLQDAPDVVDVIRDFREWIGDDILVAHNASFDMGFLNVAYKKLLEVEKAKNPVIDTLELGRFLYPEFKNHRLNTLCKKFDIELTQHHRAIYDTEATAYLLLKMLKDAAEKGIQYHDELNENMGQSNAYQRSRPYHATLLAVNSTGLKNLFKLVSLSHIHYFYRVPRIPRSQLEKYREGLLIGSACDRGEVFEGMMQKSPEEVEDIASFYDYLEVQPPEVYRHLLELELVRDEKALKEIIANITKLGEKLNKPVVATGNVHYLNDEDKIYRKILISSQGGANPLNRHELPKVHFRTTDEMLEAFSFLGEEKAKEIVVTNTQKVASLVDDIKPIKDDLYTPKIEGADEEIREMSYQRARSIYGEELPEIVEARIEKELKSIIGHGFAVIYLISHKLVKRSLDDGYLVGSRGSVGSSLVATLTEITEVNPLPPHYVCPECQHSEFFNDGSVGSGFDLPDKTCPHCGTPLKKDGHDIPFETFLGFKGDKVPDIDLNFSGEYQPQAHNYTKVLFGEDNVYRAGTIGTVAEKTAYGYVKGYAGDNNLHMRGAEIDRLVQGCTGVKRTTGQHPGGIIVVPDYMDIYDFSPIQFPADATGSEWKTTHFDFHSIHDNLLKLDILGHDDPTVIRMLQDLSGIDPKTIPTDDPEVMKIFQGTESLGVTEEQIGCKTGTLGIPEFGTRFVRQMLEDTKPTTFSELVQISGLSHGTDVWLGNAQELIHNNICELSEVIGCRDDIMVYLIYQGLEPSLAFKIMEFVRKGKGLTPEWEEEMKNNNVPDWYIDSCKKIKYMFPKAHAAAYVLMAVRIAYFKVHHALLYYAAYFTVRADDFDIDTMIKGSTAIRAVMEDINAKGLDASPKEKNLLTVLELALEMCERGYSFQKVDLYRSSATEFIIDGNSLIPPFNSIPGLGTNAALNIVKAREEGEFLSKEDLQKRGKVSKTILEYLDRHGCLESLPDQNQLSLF

CN=C(NC#N)Nc1ccc(C2=NNC(=O)CC2C)cc1 (configuration not stated)
inactive: [1] | [2] | [3]

COc1cc2c(cc1O)CC[C@@H]1[C@@H]2CC[C@]2(C)[C@@H](O)CC[C@@H]12
inactive: [4] | [5] | [6] | [7]

N[C@H](CO)C(=O)O
not listed: [10]
inactive: all other assays above

CCCn1c(=O)[nH]c(=O)c2[nH]cnc21
not listed: [10]
inactive: all other assays above

C[C@@H]1C(=O)NC2=Nc3cccc(Cl)c3CN21
not listed: [10]
inactive: all other assays above

COC(=O)[C@H]1[C@H]2C[C@H]3c4[nH]c5ccccc5c4CCN3C[C@H]2CC[C@@H]1O
not listed: [10]
inactive: all other assays above

COc1cc(-c2ccc(=O)[nH]n2)ccc1OC(F)F
inactive: [1] | [2] | [3]

O=C(O)c1cc2cc(Cc3cccnc3)ccc2o1
not listed: [10]
inactive: all other assays above

CC1(C)CCC(NC(=O)[C@@H](N)CCC(=O)O)CC1
not listed: [10]
inactive: all other assays above

CN1C2CCC1CC(OC(=O)c1c[nH]c3ccccc13)C2 (configuration not stated)
not listed: [8]
inactive: all other assays above

Nc1cc(Cl)c(NC2=NCCN2)c(Cl)c1
not listed: [10]
inactive: all other assays above

CNCCC=C1c2ccccc2CCc2ccccc21
inactive: [2] | [10] | [3] | [6] | [7]

CC(CCc1ccccc1)NCC(O)c1ccc(O)c(C(N)=O)c1 (configuration not stated)
inactive: all assays above
